The record followed here is PubChem BioAssay (Tox21).

The structures appear in SMILES notation. Results filed as inconclusive are left out. Where a call stands in place of a potency, no number is given. Calls of active or inactive are those of the source. Calls follow the shape of the full dose curve.
Potency is read from the fitted curve at half-maximal effect.

The nature of this assay: p53 small molecule agonists, cell-based qHTS assay with rat liver microsomes: qHTS cell viability counter screen (AID 1963580). Also: nearly all actives have a fitted effect of over 45% in size. To be noted: p53RE-bla HCT-116 + rat microsomes, ATP viability, 16 h; series mostly up to 66 µM. In short, it runs like this: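 Cytotoxicity counter screen: intracellular ATP measured by CellTiter-Glo luminescence in the same wells as the beta-lactamase reporter read, on HCT-116 p53RE-bla cells exposed 16 h at 37 C to compounds with rat liver microsomes and NADPH, each 0.5 mg/mL final.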
Consider `O=C1O[C@H]([C@H](O)CO)C(O)=C1O`, for which the Potency result is “inactive”.

Take `COC(=O)c1ccc(O)cc1`: the Potency entry was “inactive”.

Consider `S=c1nc[nH]c2nc[nH]c12`, for which the Potency entry is “inactive”.

For `C[C@]12CCC(=O)C=C1CC[C@@H]1[C@@H]2C(=O)C[C@@]2(C)[C@H]1CC[C@]2(O)C(=O)CO`, the Potency entry is “inactive”.

With `C/C=C/C(=O)N(CC)c1ccccc1C`, the Potency entry was “inactive”.

For `O=c1c(-c2ccc(O)cc2)coc2cc(O)cc(O)c12`, the Potency was 16 µM (active).

On to `CN(N=O)C(=O)N[C@@H]1[C@@H](O)[C@H](O)[C@@H](CO)O[C@@H]1O`, for which the Potency entry is “inactive”.

On to `CCCCC1C(=O)N(c2ccccc2)N(c2ccccc2)C1=O`, for which the Potency entry was “inactive”.

Regarding `CC12CCC(CC1)C(C)(C)O2`, the Potency result was “inactive”.

`OC[C@@H](O)[C@@H](O)[C@H](O)[C@H](O)CO`: the Potency result was “inactive”.

Regarding `CCCN(CCC)S(=O)(=O)c1ccc(C(=O)O)cc1`, the Potency result was “inactive”.

For the compound `Cc1ncc([N+](=O)[O-])n1CCO`, the Potency result was “inactive”.

For `CCCCOC(=O)c1ccc(N)cc1`, the Potency result is “inactive”.

Regarding `C#C[C@]1(O)CC[C@H]2[C@@H]3CCC4=CC(=O)CC[C@@H]4[C@H]3CC[C@@]21CC`, the Potency result was “inactive”.

On to `c1ccc2c(c1)c1cccc3ccc4cccc2c4c31`, for which the Potency entry was “inactive”.

`CC1(C)O[C@@H]2C[C@H]3[C@@H]4C[C@H](F)C5=CC(=O)CC[C@]5(C)[C@H]4[C@@H](O)C[C@]3(C)[C@]2(C(=O)CO)O1`: the Potency result is “inactive”.

For the compound `CC(C)=CCC/C(C)=C/CO`, the Potency result was “inactive”.

Take `CN1C(C(=O)Nc2ccccn2)=C(O)c2ccccc2S1(=O)=O`: the Potency result is “inactive”.

As for `Cc1noc(NS(=O)(=O)c2ccc(N)cc2)c1C`, the Potency entry is “inactive”.

With `Cc1cc(=O)n(-c2ccccc2)n1C`, the Potency result was “inactive”.
